Compound activity deposited in PubChem BioAssay by The Scripps Research Institute Molecular Screening Center.
PAD4 FP inh: blocks human protein arginine deiminase 4 | inhibition, % at 6.36 µM | actives 0.41% (n = 330,000) | Q9UM07 | recombinant PAD4, RCA probe fluorescence polarization;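 active means percent inhibition above a cutoff equal to the mean of all tested compounds plus 3 SD, cut at about 15% in these data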;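 further: 0% = PAD4 with RCA probe and DMSO and 100% = probe without PAD4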
TCR CD3 inh: blocks the human TCR-CD3 interaction; TAMRA-labeled TCR probe fluorescence, biochemical; inhibition, % at 9.4 µM; actives 0.37% (n = 360,000); AID 651800;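 further: recombinant mutant TCR 2C K166C tagged with TAMRA read by polarization; 0% = receptor in buffer alone and 100% = receptor with positive control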
SIAE inh: human SIAE inhibition, primary screen. actives 0.69% (n = 370,000). SIAE FP-Rh probe binding, fluorescence polarization. Q9HAT2. inhibition, % at 9.66 µM. AID 1053197;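 active means inhibition above a cutoff: mean of compounds within the control limits plus 3 SD of those, cut at about 17% in these data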;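 further: 0% = plate median of compound wells and 100% = probe without SIAE protein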
PME-1 inh: PME-1 (human) inhibition. Q9Y570. recombinant PME-1, FP-Rh probe fluorescence polarization. inhibition, % at 5.9 µM. actives 0.53% (n = 320,000). AID 2130;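 active means inhibition above the campaign mean of all compounds plus 3 SD, cut at about 26% in these data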;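 further: competitive labeling of PME-1 active site by serine hydrolase directed probe; 0% = PME-1 with DMSO and 100% = wells lacking PME-1 enzyme; inhibitors block probe labeling so polarization falls and inhibition rises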
Target sequence (Q9Y570 whole entry, looked up): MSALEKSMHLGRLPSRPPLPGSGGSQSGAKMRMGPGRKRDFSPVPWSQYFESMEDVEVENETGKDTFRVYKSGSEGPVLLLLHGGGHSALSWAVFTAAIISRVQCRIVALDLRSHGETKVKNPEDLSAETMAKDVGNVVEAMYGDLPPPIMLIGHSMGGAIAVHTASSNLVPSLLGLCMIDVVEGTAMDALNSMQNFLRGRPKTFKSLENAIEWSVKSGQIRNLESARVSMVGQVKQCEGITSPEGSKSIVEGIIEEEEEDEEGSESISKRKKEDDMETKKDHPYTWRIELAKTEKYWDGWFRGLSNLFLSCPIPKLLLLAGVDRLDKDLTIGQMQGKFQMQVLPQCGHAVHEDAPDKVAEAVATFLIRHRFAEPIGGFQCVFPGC
Fam108B counter: Fam108B inhibition, counter-screen for RBBP9 inhibitors | recombinant Fam108B, FP-Rh probe fluorescence polarization | actives 0.33% (n = 300,000) | inhibition, % at 9.51 µM;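 active means inhibition above the screen mean inhibition plus 3 SD, computed separately per campaign, cut at about 18% in these data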;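 further: inhibitors lower polarization as less probe binds the enzyme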
PRMT1 inh: PRMT1 (human) inhibition, primary screen. inhibition, % at 2.79 µM. Q99873. AID 652257. actives 1.3% (n = 370,000). recombinant PRMT1, activity-based probe fluorescence polarization;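 active means inhibition above about 21% made by adding two undisclosed values, limit read from the data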
BSA TAMRA ctr: counter-screen for TCR-CD3 interaction inhibitors: BSA probe. shares compounds with TCR CD3 inh. TAMRA-labeled BSA probe fluorescence counterscreen. inhibition, % at 9.4 µM. actives 10% (n = 1,200); in the data active means inhibition above about 23%;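 further: 0% = buffer low control and 100% = reference high control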
TCR-CD3 conf: TCR-CD3 interaction inhibition, confirmation. actives 48% (n = 1,200). shares compounds with TCR CD3 inh. inhibition, % at 9.4 µM. AID 652036. TAMRA-labeled TCR probe fluorescence binding assay
Active calls of the source: *; . = no result given. This is a sample that favours compounds with a hit; in the whole collection about 2.6% have one here. Unless noted, no stated cut-off is given here; in the data, active means inhibition above about 19%; inactive means the rest.

SMILES	PAD4 FP inh	TCR CD3 inh	SIAE inh	PME-1 inh	Fam108B counter	PRMT1 inh	BSA TAMRA ctr	TCR-CD3 conf
CCOC(=O)N1CCc2cc(OC)c(OC)c3c2c1cc1cc(OC)c(OC)cc13	.	26.5*	15.8	.	.	6.4	-3.2	1.7
Cc1ccc(C(=O)OCC(=O)NNC(=O)COc2ccc(Cl)cc2)c(O)c1	-0.6	26.8*	-1.5	-2.0	-1.3	-1.0	0.9	11.5
CCN(CC)c1ccc(NC(=O)COc2ccccc2C#N)cc1S(=O)(=O)Nc1ccccc1OC	-1.8	21.5*	-26.1	-31.7	-11.6	1.7	1.6	9.2
O=C(N/N=C/c1ccc(-c2ccccc2C(=O)O)o1)c1cccs1	-4.5	8.6	8.0	-4.6	5.0	6.1	.	.
CCCCCCNC(=O)C1CSCCS(=O)(=O)N1Cc1ccc(C)cc1 (stereo not given)	.	.	-1.8	.	.	-4.4	.	.
O=[N+]([O-])c1ccc(Nc2ccccc2)c2nonc12	-0.7	-7.8	-4.2	-4.5	-1.9	0.8	.	.
CCOC(=O)c1c(C)[nH]c(C(=O)C(C)OC(=O)c2ccc(NC(=O)CC#N)cc2)c1C (stereo not given)	3.7	52.2*	-54.3	-28.1	.	-3.3	4.7	6.0
CCCCCN1CCCCC(NC(=O)c2ccc(F)cc2)C1=O (stereo not given)	.	.	-8.7	.	.	4.2	.	.
CCN(CC)S(=O)(=O)c1cccc(NC(=O)Nc2cccc(C(F)(F)F)c2)c1	-14.4	23.5*	-215.3	-264.8	-156.6	-1.5	15.3	26.2*
CCOc1ccccc1NC(=O)C(=O)N/N=C/c1cc(Br)ccc1O	-6.0	27.9*	0.9	-0.8	-0.5	-2.9	-9.9	21.4*
O=C(Cc1ccccc1)NC1CCCCN(Cc2cccc(Cl)c2)C1=O (stereo not given)	.	.	-1.0	.	.	-5.4	.	.
Cc1cc(N2CCN(C(=O)OC(C)(C)C)C[C@H]2C)ccc1N1C[C@@H](C)O[C@@H](C)C1	.	0.4	8.1	.	.	5.2	.	.
CCCCn1nnnc1SCC(=O)N1CCCC1	2.6	20.8*	5.5	0.3	2.4	-2.2	4.4	2.7
C=CCN1C(=O)[C@H](CC(=O)N2CCCCC2)[C@@]2(C(=O)OCC)CCCC=C12	.	.	5.3	.	.	-0.5	.	.
CC(=O)N1CC=C2C(C#N)=C(N)C(C#N)(C#N)C(CCc3ccccc3)C2C1 (stereo not given)	-4.5	6.8	2.9	11.4	-1.7	6.2	.	.
O=C(COC(=O)c1ccc(OC(F)F)cc1)Nc1cccc(S(=O)(=O)NC2=NCCC2)c1	0.0	40.0*	1.4	5.3	.	-1.6	3.5	-1.0
C=CCn1c(N)c(C(=O)OCCC)c2nc3ccccc3nc21	-11.1	-5.5	-4.4	4.0	0.2	-1.8	.	.
CCOC(=O)C1=NOC(C(C)=O)(C(=O)NC2CCCC2)C1 (stereo not given)	.	.	-1.2	.	.	0.5	.	.
Cc1ccc(C(=O)n2ccc3ccc(-c4ccc5ccn(Cc6ccc(C#N)cc6)c5c4)cc32)cc1	.	.	-23.2	.	.	8.2	.	.
COC(=O)c1c(NC(=O)c2nc3ccccc3s2)sc2c1CCN(C(C)=O)C2	-2.7	.	.	-7.0	-10.3	.	.	.
COC(=O)CC1(C(=O)OC)Nc2cc(Cl)c(Cl)cc2S(=O)(=O)N1O (stereo not given)	.	38.2*	-15.5	.	.	-5.2	-0.4	28.9*
O=C(N/N=C/c1cn(-c2ccccc2)nc1-c1cc2ccccc2o1)c1c[nH]c2ccccc12	-9.9	24.9*	-82.3	-71.5	-14.7	0.7	11.1	15.8
CCCC1CCC2(CC1)CCC2OC(=O)Nc1ccccc1C (stereo not given)	.	.	1.1	.	.	4.7	.	.
Cc1[nH]n(-c2ccccc2)c(=O)c1C(C[N+](=O)[O-])c1ccc(Br)cc1 (stereo not given)	-0.8	0.3	8.0	1.1	3.1	2.0	.	.
Cc1ccccc1N1C(=O)C2C3C=CC(C2C1=O)N(C)C3=O (stereo not given)	-2.6	1.2	-3.1	2.1	1.6	0.1	.	.
SMILES	PAD4 FP inh	TCR CD3 inh	SIAE inh	PME-1 inh	Fam108B counter	PRMT1 inh	BSA TAMRA ctr	TCR-CD3 conf
O=C1CC(N(CCc2ccccc2)C(=S)Nc2ccccc2)C(=O)N1c1ccc(Br)cc1 (stereo not given)	-0.8	24.1*	-140.5	-71.5	-51.7	-0.5	2.9	3.0
Nc1nc(NCCO)nc(N2CCCCCC2)c1[N+](=O)[O-]	6.0	-6.6	1.2	4.5	7.3	-1.9	.	.
C[C@]12c3[nH]c4ccc(Cl)cc4c3CCN1C(=O)[C@@H](CC(=O)NCCN1CCOCC1)C[C@@H]2C(=O)N1CCCCC1	2.2	36.5*	-2.8	.	.	-0.1	3.4	1.8
O=C(CN1C(=O)NC2(CCOc3ccccc32)C1=O)c1ccc(F)cc1 (stereo not given)	-1.5	19.1*	0.1	3.5	-2.9	-2.6	-0.2	2.3
CN[C@H]1C[C@H]2c3[nH]c4c(-c5cccc(C)c5)cccc4c3CCN2C(=O)[C@H]1[C@H](C)O	.	.	-4.9	.	.	-1.4	.	.
CN(N=Cc1ccccc1O)c1ccc2ccccc2n1	.	20.1*	6.0	.	.	4.6	4.1	-0.5
O=C(Nc1ccc2ccccc2c1)c1cn(-c2ccccc2)nc1-c1cccs1	-13.8	89.3*	-107.8	-73.2	3.9	-3.7	18.4	38.2*
O=C(Nc1ccccc1)OC1CC2CC1[C@H]1CCCCN1[C@H]2Cc1ccccc1 (stereo not given in full)	.	.	-0.5	.	.	-2.2	.	.
COC(=O)c1sccc1NC(=O)Nc1ccc(Cl)c(Cl)c1	-4.0	34.3*	-22.9	-10.0	-14.1	2.0	3.2	7.1
Cc1cccc(/C=N\NC(=O)c2ccc(Cl)cc2)c1O	-2.3	34.4*	-16.4	-21.1	-5.2	-0.2	-10.1	21.9*
Cc1cc(=O)[nH]c(SCC(=O)N2CCCc3ccccc32)n1	-0.3	0.5	-0.5	0.0	2.1	4.3	.	.
O=c1c2ccccc2ncn1-c1ccc(Cl)cc1Cl	4.7	-8.2	-3.7	4.5	0.4	0.3	.	.
CC(C)(C)C(=O)c1cn(CC(=O)O)c2ccccc12	-1.6	2.1	-0.7	-4.6	-2.0	-1.5	.	.
OC[C@@H](O)C(O)[C@@H](O)CO (stereo not given in full)	.	46.7*	-2.1	.	.	20.8	1.2	0.4
CCn1c(CSc2nc3ccccc3s2)nnc1SCC(=O)c1ccc(O)c(O)c1	2.4	23.2*	-6.1	-2.6	0.7	16.0	-17.7	29.1*
